Measured values published in PubChem BioAssay AID652017 (The Scripps Research Institute Molecular Screening Center, 2013).
The campaign covered roughly 370,000 compounds. About 3,800 (1%) were called active. This excerpt belongs to a sample that is enriched for actives. A number with no mark means an inactive call. Rule as the data show it: active = activation above about 7.8%; inactive = the rest.

Test: SMARCA2 (BRM) function activators, primary screen, cell-based, luminescence, high throughput (AID 652017);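 also: 0% = vehicle wells and 100% = reference activator wells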
Conditions: MG213 cells, MMTV-luciferase reporter, dexamethasone, overnight; at 9.1 µM; active compounds read high
With `COc1cccc(C(=O)N2C[C@H]3C[C@@H](C2)c2cccc(=O)n2C3)c1` the activation was 0.48%. `O=C1CC(=O)N(Cc2ccccc2)C(=O)N1CCCCCCN1C(=O)CC(=O)N(Cc2ccccc2)C1=O` showed an activation of 1.8%. For `O=C(N/N=C/c1c(O)n(C2CC2)c(=S)[nH]c1=O)c1ccccc1`, the activation was 5.22%. With `O=C(N/N=C/c1c(O)n(Cc2ccccc2)c(=O)[nH]c1=O)c1ccccc1` the activation was 8.1% (active). `COP(=O)(Sc1ccccc1)C(Cc1ccccc1)NC(=O)OCc1ccccc1` (stereo not given) gave an activation of 0.4%. `COc1ccc2c(c1)NP(=S)(c1ccccc1)N2` (stereo not given) showed an activation of 0.4%. Compound `NCC(O)c1ccc(O)cc1` (stereo not given) has an activation of -0.14%. For `Cc1cc(C)c2c(c1)NP(=S)(c1ccccc1)N2` (stereo not given), the activation was 9.88% (active). With `Cc1ccccc1CCC[C@@H](CC1CCCCC1)CN(C)C(=O)Oc1ccccc1` the activation was 0.55%. With `O=C(N/N=C/c1c(O)n(C2CC2)c(=S)[nH]c1=O)c1ccccc1Cl` the activation was 1.16%.
